This is part of a sample that, as a whole, favours compounds with a hit. Of some 83,000 tested, about 20% had one in any assay.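 Values shown are percent growth following 48 h exposure of cells in 96-well plates to a single concentration of compound; below 10 was considered active.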 A number with no mark means an inactive call. Active and inactive are the calls of the source.

These results are taken from PubChem BioAssay (NCI).

For one experiment, the system named is UO-31 renal. The experiment in a line: NCI-60 one-dose screen, 48 h (100 = growth as untreated, 0 = no growth, -100 = all killed). The note with it: 10 µM unless noted.
Consider `CC(C)(C)n1cc(-c2ccnc(NCCNS(=O)(=O)c3ccc(O)cc3)c2)c(-c2cccc(O)c2)n1`, for which the growth was 91.2%. On the same count and under the same terms, then `CC1(C)C(N)=Nc2cc(OCCCN3Cc4ccccc4C3)c(OCC3CC3)cc21`, with 58.6%. In the case of `CCOC(=O)C(=CNc1cnc(Nc2ccc(N3CCOCC3)cc2)nc1Oc1ccc(OC)cc1)C(=O)OCC`, the growth is 11.3%.

As to `O=C(Nc1ccccc1O)c1ccc(CNC(=O)c2ccsc2Nc2ccnc(C(F)(F)F)c2)cc1`, the growth is 19.1%. As for `CC(=O)ON1CCCC(P(=O)(OCCSC(=O)C(C)(C)C)OCCSC(=O)C(C)(C)C)C1=O` (stereo not given), the growth was -0.776% (active).

For the next experiment, the system named is TK-10 renal. Described as above. The note with it: 10 µM unless noted.
On to `C[n+]1ccc(CCc2c[nH]c3ccccc23)cc1`, for which the growth is 81.2%. As for `O=C(CI)NC(=O)NC(=O)NCc1ccccc1`, the growth was 74.7%. For the molecule `O=C1/C=C/[C@@H](O)[C@@H]2C[C@@H](O)C[C@H]2/C=C/CCC[C@@H](O)CCO1`, the growth was 115%. For the molecule `CC/C=C\C[C@H](O)C/C=C1/C(=O)C=C[C@@H]1C/C=C\CCCC(=O)O`, the growth was 103%.

Turning to `CCCCNC(=O)c1cc([N+](=O)[O-])cc(C2CCCCC2)c1O`, the growth is 49.1%.

For the molecule `CC(=C(c1ccc(OCCN2CCCCC2)cc1)c1ccc(OCCN2CCCCC2)cc1)c1ccc(Cl)cc1`, the growth was -88.5% (active). For the molecule `S=C(c1ccc2c(c1)OCO2)N1CCN(c2cccc(Cl)c2)CC1`, the growth was 53.3%. With `COc1ccc(/C(C)=C(/c2ccc(OCCCN(C)C)cc2)c2ccc(OC(=O)c3ccccc3)cc2)cc1`, the growth is 87.8%. As to `Cc1c(CC(=S)N2CCOCC2)nnn1-c1cccc(C(F)(F)F)c1`, the growth is 104%. In the case of `COc1cccc(/C=C/C(=O)c2cc3c(N)c(C(=O)Nc4cccc5ccccc45)sc3nc2C)c1`, the growth is 32%.

As to `COc1cc(OC)c2sc(-c3ccc(-n4cncc4-c4cc(OC)c(OC)c(OC)c4)cc3)nc2c1`, the growth was 66.1%. Take `COC(=O)C(Cc1ccccc1)NC(=O)c1ccc(NC(=O)c2[nH]c(C)c(Cl)c2Cl)c(OC(C)C)c1` (stereo not given): the growth was 53.5%. As to `O=C(N/N=C\c1cccc([N+](=O)[O-])c1)N/N=C/c1cccc([N+](=O)[O-])c1`, the growth is 117%. As to `COc1ccccc1N(C(C)=O)C1=C(Cl)C(=O)c2ccccc2C1=O`, the growth is -6.2% (active). Turning to `COc1cccc(CNc2c3ccccc3nc3ccccc23)c1`, the growth is 51.7%. Consider `NC1(CO)COC(c2ccccc2)OC1` (stereo not given), for which the growth is 96.5%. Same read-out and setting: next, `CO[C@H](C(=O)[C@@H](O)[C@@H](C)O)[C@@H]1Cc2cc3cc(O[C@H]4C[C@@H](O[C@H]5C[C@@H](O)[C@H](O)C(C)O5)[C@H](O)C(C)(O)O4)cc(O)c3c(O)c2C(=O)[C@H]1O[C@H]1C[C@@H](O[C@H]2C[C@@H](O[C@H]3C[C@@H](OC)[C@H](O)C(C)O3)[C@@H](O)C(C)O2)[C@H](O)C(C)O1` (stereo not given in full): 37%. As for `N#Cc1c(-c2ccccc2)nc(SCC(O)CN2CCOCC2)nc1N1CCOCC1` (stereo not given), the growth was 40.8%. For the molecule `COc1cc(-c2nc3cc(Cl)c(Cl)cc3[nH]2)ccc1OCC(=O)N=Nc1c(O)[nH]c2ccc(Cl)cc12`, the growth is 36.5%. On to `CNC(=O)c1ccccc1Nc1nc(Nc2cc(OC)c(OC)c(OC)c2)ncc1Br`, for which the growth is -31.4% (active). Consider `C=C(C)[C@@H]1CC[C@]2(C(N)=O)CC[C@]3(C)[C@H](CC[C@@H]4[C@@]5(C)CC[C@H](OCCC#N)C(C)(C)[C@@H]5CC[C@]43C)[C@@H]12`, for which the growth is 117%. Turning to `N#C/C(=C\C=C\c1ccc(-c2cc(Cl)ccc2Cl)o1)c1nc2ccccc2s1`, the growth is 118%. On to `COc1ccc(/C=C/C(c2cc(OC)c(OC)c(OC)c2)n2ccnc2)cc1O` (stereo not given), for which the growth is 84.5%. Regarding `Cc1ccc2nc(/C(C#N)=C(/CCCO)NC(Cc3ccccc3)C(=O)OCc3ccccc3)[nH]c(=O)c2c1` (stereo not given), the growth is 126%.

For `N#C/C(=C\c1ccc(-c2cccc(C(F)(F)F)c2)o1)c1ccccc1`, the growth was 150%. As to `O=C(NC1CC(F)C1)c1cc2cccnc2n1-c1ccc(Cl)c(Cl)c1` (stereo not given), the growth is 90.2%. Consider `CCNC(=O)Oc1ccc(/C(=C(/CC)Cc2ccccc2)c2ccc(OCCN3CCCC3)cc2)cc1`, for which the growth is 91.2%. With `COc1cc(C2C(C(=O)OCc3ccccc3)=C(C)NC(C)=C2C(=O)OCc2ccccc2)cc(OC)c1OC`, the growth is 34.8%. For `CN(Cc1cc(Br)cc(Br)c1O)Cc1cc(Br)cc(Br)c1O`, the growth was 40.6%. Take `Cc1c2cccnc2c(C)c2c1c1cc(CO)ccc1n2C`: the growth is 26.7%. `S=c1[nH]c(=S)c2c(-c3ccccc3)c(-c3ccccc3)oc2[nH]1`: the growth was 124%. Regarding `CCC1S/C(=N\N=C(\C)c2cc3cc(Cl)ccc3o2)N(c2ccccc2)C1=O` (stereo not given), the growth was 88%. Same read-out and setting: then `CCN(CC)Cc1cc(Nc2ccnc3cc(Cl)ccc23)ccc1O`, with 108%; and `CCOC(=O)C(Cc1ccc(OC)cc1)C(=O)OCC`, with 46.6%. Same read-out and setting: next, `CC1(C)CC[C@]2(C(=O)N[C@H](CO)Cc3ccccc3)CC[C@]3(C)C(=CC[C@@H]4[C@@]5(C)CCCNC(C)(C)[C@@H]5CC[C@]43C)[C@@H]2C1`: 95.5%; `CC(C)(C)n1cc(-c2ccnc(NCCNS(=O)(=O)c3ccc(O)cc3)c2)c(-c2cccc(O)c2)n1`: 116%. In the case of `CC1(C)C(N)=Nc2cc(OCCCN3Cc4ccccc4C3)c(OCC3CC3)cc21`, the growth was 81.3%.

With `CCOC(=O)C(=CNc1cnc(Nc2ccc(N3CCOCC3)cc2)nc1Oc1ccc(OC)cc1)C(=O)OCC`, the growth is -26% (active). The same measure, in the same setting: then `O=C(Nc1ccccc1O)c1ccc(CNC(=O)c2ccsc2Nc2ccnc(C(F)(F)F)c2)cc1`, with -13.7% (active); and `CC(=O)ON1CCCC(P(=O)(OCCSC(=O)C(C)(C)C)OCCSC(=O)C(C)(C)C)C1=O` (stereo not given), with 27.2%.
